From PubChem BioAssay
HCMV inh: inhibitors of human cytomegalovirus; HFF cells, HCMV-luciferase reporter, 72 h; stronger effect = lower value; activity change, negative = inhibition, % at 57.5 µM; hit rate 4.5% among 410,000; AID 1259415; in the data active = activity change below about -60%; inconclusive = no clear call, values can overlap the other calls; inactive = above about -39%
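Compounds were evaluated in HFFs infected with an HCMV luciferase reporter virus (MOI 1 PFU/cell). Luciferase in lysates collected 72 h post infection served as the replication measure.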
Pf growth 48h: P. falciparum growth inhibition at 48 hours (one generation); P. falciparum luciferase growth in erythrocytes, 48 h; AID 504832; Potency, µM (titrated, usually from 28.7 µM), for the others: at the top dose activity change, negative = inhibition, actives largely listed as inhibitors; hit rate 5.9% among 310,000; note: potency is the fitted concentration of half-maximal effect
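Here the parasites carry a stable luciferase gene and grow inside erythrocytes in Albumax-based RPMI medium with compound for one erythrocytic cycle. Activity is scored as loss of luminescent signal.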
Pf growth 96h: inhibits malaria parasite growth, 96 h; AID 504834; Potency, µM (series often up to 28.7 µM), without a hit: top-dose activity change, negative = inhibition, hits mostly inhibitors; hit rate 6.9% among 320,000; P. falciparum luciferase reporter growth, 96 h; note: potency is the fitted concentration of half-maximal effect
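Two-generation exposure (96 h) targets delayed-death phenotype. Reporter parasites carrying integrated firefly luciferase, in red cells at 2% hematocrit and 0.05% parasitemia final, kept at 37 C, 5% CO2; luminescence loss indicates inhibition.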
HCV inh: HCV inhibition. Potency, µM (highest dose often 41.8 µM), without a hit: top-dose activity change, negative = inhibition, most hits filed as inhibitors. Huh7.5.1 HCVcc-Cre infection, luciferase reporter, 44 h. hit rate 3.4% among 340,000; note: potency is the fitted concentration of half-maximal effect
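Infectious HCV cell culture screen: compound-treated cells (1,000/well, pre-plated 4 h) are infected with HCVcc-Cre at roughly 0.5 moi and grown 44 h. Infection is quantified by luciferase signal after 15 min substrate incubation at room temperature.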
Lassa entry inh: blocks Lassa virus binding to or entry into cells. AID 540256. hit rate 1.2% among 300,000. Lassa virus pseudotype entry inhibition, cell reporter. Potency, µM (top dose mostly 37.9 µM), without a hit: at the top dose activity change, negative = inhibition, actives largely listed as inhibitors; calls by dose curve; tested in HEK293 cells; note: potency is the fitted concentration of half-maximal effect; nearly all actives have a fitted effect of over 50% in size
Marburg entry inh: Marburg virus entry inhibition. Potency, µM (doses to about 37.8 µM), inactives show at the highest dose activity change, negative = inhibition, usual class: inhibitors. Marburg virus pseudotyped entry inhibition, cell reporter. hit rate 1.8% among 300,000. AID 540276; calls by dose curve; tested in HEK293 cells; note: potency is the fitted concentration of half-maximal effect
* hit, by the source's call; ? = inconclusive; . = no result given; [ ] = another dose, or the depositor's remark. Shown are actives, neighbours in structure and some others; about 14% of the full set was active somewhere. Unless noted, calls come from the whole dose curve; as a rule, active = well fitted inhibition curve with a large enough effect; inconclusive = small, poorly fitted or top-dose-only effect, or another doubt; inactive = no such curve, though single readings can be large or run the other way. % is set by controls: 0 for no effect and ±100 for the full control effect.

SMILES	HCMV inh	Pf growth 48h	Pf growth 96h	HCV inh	Lassa entry inh	Marburg entry inh
CCNC(=O)/C(C#N)=C/c1c(N2CCN(Cc3ccc4c(c3)OCO4)CC2)nc2c(C)cccn2c1=O	-18	7.4µM*	3.7µM*	11%	10%	?
CC(C)(C)c1ccc(-n2ncc3c2CCCC3NC(=O)C2(C(N)=O)CC2)cc1 (stereo not drawn)	-96*	-14%	13µM*	?	.	.
O=C(Nc1ccc2c(c1)OCO2)c1ccc2c(c1)OCO2	8	275%	393%	-9%	?	?
Cc1ccc(CNC(=O)CCn2cc(-c3ccc(F)cc3)nc2-c2ccncc2)cc1	-16	8.3µM*	?	?	.	.
COc1cc2c(cc1OC)CN(C(=O)/C=C/c1cc(OC)c(OC)c(OC)c1)CC2	58	2.6µM*	4.7µM*	?	?	-21%
CN=c1scc(-c2ccco2)n1/N=C/c1ccc(O)c(O)c1	68	-35%	-92%	2.5µM*	?	?
COc1ccc(CN2CCC(CNS(=O)(=O)c3cccc(C(F)(F)F)c3)CC2)cc1	-37	-8%	3%	11µM*	.	?
Cc1c(NC(=O)C(C)N2C(=O)c3ccccc3C2=O)c(=O)n(-c2ccccc2)n1C (stereo not drawn)	41	29%	16%	4%	3%	4%
Cc1csc(-c2nc3ccccc3n2C(C)c2nc3ccccc3[nH]2)c1 (stereo not drawn)	13	.	.	.	.	.
COCCN1CCN(Cc2nc(C3(c4ccc(C)cc4)CCCC3)no2)CC1	-7	39%	10µM*	-6%	-7%[46.1 µM]	-5%[46.1 µM]
COc1ccccc1Nc1c2c(nc3ccc(N)cc13)CCCC2	-31	?	?	?	.	.
CCCc1c(C(=O)OCC)nnc2c(-c3ccccc3)c(C)nn12	-4	.	.	.	?	-3%[46.1 µM]
Cn1cc(C=C2C(=O)NC(=O)NC2=O)c2ccccc21	32	12%	1%	-7%	6%	7%
O=[N+]([O-])c1ccc(C=Nc2ccc(Cl)c([N+](=O)[O-])c2)s1	-99*	2%	23%	.	.	.
O=C1OCC/C1=C\NCCCCCCCCN/C=C1\CCOC1=O	11	.	.	.	.	.
N#CCCn1cc(/C=N/NC(N)=S)c(-c2ccccc2)n1	-3	-20%	0%	9%	9%[46.1 µM]	?
CN1CCCC(CC2c3ccccc3Sc3ccccc32)C1 (stereo not drawn)	-27	9.3µM*	?	2.8µM*	.	.
COCCNC(=O)c1cn(C)c2ccc(S(=O)(=O)N3CCCC3)cc2c1=O	-1	13%	-17%	?	.	.
O=C(NC1CCN(C(=O)NC2CCCCC2)CC1)c1ccco1	-107*	1%	.	23%	29%	?
COc1ccc(C2C(C#N)=C(N)N(c3sc4c(c3C#N)CCCC4)C3=C2C(=O)CC(C)(C)C3)cc1 (stereo not drawn)	.	6.6µM*	.	7.9µM*	?	?
Cc1cccc(COC[C@H](CC(C)C)N2CCN(C(=O)c3ccc(C(F)(F)F)cc3)CCC2=O)c1	-9	.	.	.	.	.
Cc1cc(C)cc(NC(=O)c2cccc3c2C(=O)N(C2CCCCC2)C3)c1	-1	?	12µM*	16%	2%[46.1 µM]	?
COc1ccc(-c2nc3c(c4nnc(SC(C)C(=O)Nc5ccc(C)cc5)n24)COC(C)(C)C3)cc1 (stereo not drawn)	-35	7.4µM*	2.6µM*	?	1%	-25%
COc1ccc2c(c1OC)C(=O)N1c3ccccc3C(=O)N(c3ccc(F)cc3)C21 (stereo not drawn)	-5	?	?	4%	-26%	-18%
N#CCC(=O)Nc1ccc(C(=O)NCC2(N3CCOCC3)CCCCC2)cc1	-27	12µM*	10µM*	4%	.	.
SMILES	HCMV inh	Pf growth 48h	Pf growth 96h	HCV inh	Lassa entry inh	Marburg entry inh
Cc1cc(C)n2c(Nc3ccc4c(c3)OCCO4)c(-c3ccco3)nc2n1	.	.	12µM*	.	.	0%
CCCC1OC2CC3C4CCC5=CC(=O)C=CC5(C)C4C(O)CC3(C)C2(C(=O)O)O1 (stereo not drawn)	32	8%	-66%	7%	.	.
CCC1(C)CC(C#N)(C#N)C(=O)NC1=O (stereo not drawn)	5	.	.	.	.	.
Cc1ccc(NS(=O)(=O)c2ccc3c(c2)NC(=O)CCS3)c(Br)c1	24	6.6µM*	?	?	-1%[46.1 µM]	-14%[46.1 µM]
Cn1c(-c2ccc(C(C)(C)C)cc2)n[nH]c1=S	39	60%	-21%	6%	?	-21%
CCOC(=O)Cn1c(=NC(=O)C2COc3ccccc3O2)sc2cc(S(N)(=O)=O)ccc21 (stereo not drawn)	-20	4%	?	3%	1%	1%
CCC(c1nnnn1C(C)(C)C)N(Cc1ccco1)Cc1cc2cccc(C)c2[nH]c1=O (stereo not drawn)	-8	.	?	-23%	0%	?
CCOC(=O)C1=C(OCc2ccc(Cl)cc2)C2C=C(C)C=CC2N=C1 (stereo not drawn)	15	.	12µM*	-20%	-23%	-19%
COc1ccc(OC)c(-n2c(SC)nnc2-c2c[nH]c3ccccc23)c1	11	.	4.1µM*	9%	.	.
O=C(Cn1cc(C(=O)c2ccco2)c2ccccc21)NC1CCCCC1	-12	23%	2%	-19%	9%	-20%
O=C(Nc1ccc(Cl)cc1)C1CCC(=O)N1Cc1ccccc1Cl (stereo not drawn)	16	9.3µM*	4.7µM*	17%	-22%	-11%
COc1ccc(N2Cc3cccc(C(=O)Nc4cccc(F)c4)c3C2=O)cc1	-3	.	.	.	?	5%[46.1 µM]
O=C(NC1CCN(Cc2ccccc2)CC1)C1CCN(S(=O)(=O)c2ccccc2)CC1	-33	15%	?	?	6%[46.1 µM]	-14%[46.1 µM]
Cc1ccc(C(C(=O)NC2CCCC2)N2CCCCC2)cc1 (stereo not drawn)	1	?	1.9µM*	9%	-1%	19%
Cc1ccnc(NCc2cc(Cl)cc(Cl)c2O)c1	27	.	.	.	.	.
CCOc1ccccc1N(C(=O)c1snc(C(N)=O)c1N)C(C(=O)NC1CCCC1)c1cccs1 (stereo not drawn)	-2	9.3µM*	?	?	?	?
Cc1ccc(Cl)cc1N1CCN(C(=O)C2CCN(S(=O)(=O)c3cn(C)cn3)CC2)CC1	-21	.	.	.	-2%[46.1 µM]	.
CSc1nc2nc(C)c(CCC(=O)OCC(=O)Nc3ccc(F)cc3)c(C)n2n1	-3	-4%	6%	13%	0%[46.1 µM]	9%
COc1ccc(CCn2nnnc2C(CC(C)C)N2CCN(c3ncccn3)CC2)cc1OC (stereo not drawn)	-5	.	2%	17%	0%	-2%[46.1 µM]
Cc1cc(C)c2c(n1)sc1c(O)cc(=O)[nH]c12	0	18%	7.4µM*	4%	4%	0%
O=C(NCc1ccccc1)c1cc(C2CCCN(C(=O)CCCc3ccccc3)C2)on1 (stereo not drawn)	22	.	.	.	.	.
